The nature of test [1]: circadian clock period modulators, cell-based, LOPAC library, luminescence reporter (AID 2774; call rule not given here;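 also: values are relative to mean of DMSO wells on each plate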). As to conditions: circadian reporter cells, at 7 µM, actives lie on both sides.
Test [2] deals with Hepatitis C virus NS3 helicase. The test is described as follows: HCV NS3 helicase inhibitors, primary screen, biochemical, fluorescence polarization, LOPAC1280 library (AID 687035; in the data active = inhibition above about 37%). As to conditions: Purified HCV NS3 helicase, Cy5-dT15 ssDNA binding fluorescence polarization; stronger effect = higher value; concentration not given here. For orientation: In fluorescence polarisation assays a small probe gives low polarisation when free and higher when bound to something large.

Test [3] in a line: Cy5 fluorescence quenching or enhancement artefacts, artefact control for HCV NS3 helicase inhibitor project, biochemical, LOPAC1280 (AID 687037; call rule not given here). As to conditions: Cy5-DNA-NS3h complex fluorescence interference counterscreen. (A counterscreen serves to expose hits that act by an unwanted route or on another target.)
Test [4] in a line: phospholipid biosynthesis inhibitors in animal cells, primary screen, cell-based, LOPAC library, screen 4 (AID 1347384; call rule not given here). As to conditions: phospholipid biosynthesis inhibition screen, at 10 µM.
The nature of test [5]: hESC survival regulators, cell-based (AID 493140; call rule not given here;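 also: cells exposed to compounds for four days before counting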). As to conditions: human embryonic stem cell survival screen; stronger effect = higher value.
Test [6] in a line: inhibitors of Cryptococcus chitosan production, flow cytometry, Cibacron Brilliant Red staining (AID 1347148; call rule not given here;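 also: compound exposure lasted three days at 37 degrees C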). The note with it: Cryptococcus neoformans chitosan, stronger effect = lower value; at 99.1 µM unless noted.
Test [7] concerns the target Calcium-dependent protein kinase 1 (Plasmodium falciparum (isolate 3D7)) (UniProt P62344). The test is described as follows: PfCDPK1 kinase inhibitors, biochemical, TCAMS library (AID 1159585; cut-off not given, nearly all actives have IC50 up to about 0.98 µM;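 also: inhibitors leave more ATP so luminescence rises with inhibition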). The note with it: recombinant PfCDPK1, Kinase-Glo ATP depletion luminescence.
In test [8] the target is Plasmodium falciparum protein kinase 6 (PK6, PF3D7_1337100) (UniProt Q8IDW1). Put plainly: PfPK6 kinase inhibitors, biochemical, TCAMS library (AID 1159586; call rule not given here). The note with it: recombinant PfPK6, Kinase-Glo ATP depletion luminescence.
A short description of test [9]: ovarian cancer cell viability with rucaparib, profiling panel, oncology-focused library, rucaparib conditional (AID 1508598). The note with it: patient-derived ovarian cancer cells, CellTiter-Glo viability, 144 h, stronger effect = lower value.
For test [10], the target named is Tyrosine-protein kinase ABL1 (Homo sapiens) (UniProt P00519). Put plainly: PubChem AID 493040. As to conditions: kinase panel binding, pKi.
Test [11] can be described thus: kinase inhibitors against Plasmodium liver-stage infection, cell-based, known kinase inhibitor set, luminescence, hepatoma host viability (AID 624392; call rule not given here;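 also: infected cells incubated roughly two days before readout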). The note with it: Plasmodium liver stage in hepatoma cells, luciferase luminescence, concentration not given here; liver cell % of control: measured here: host liver cell viability; parasite % of control: stronger effect = lower value.

Test [12] is described as follows: modulators of glucocorticoid suppression of NF-kB, cell-based, luciferase, IL-1B stimulus, dexamethasone (AID 624486; call rule not given here;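 as to percent of negative control (+Dex): 100% = mean signal of vehicle control wells on the plate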). The note with it: NF-kB luciferase reporter, IL-1B + dexamethasone, luminescence; percent of negative control (+Dex): actives lie on both sides, concentration not given here; z-score: measured here: IL-1B alone, no Dex. For orientation: Reporter assays use an easily measured gene product as a stand-in for the process of interest.

Test [13] can be described thus: kinase inhibitors altering Pseudomonas killing of worms, whole organism (AID 651566; call rule not given here;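 also: tested at 14 µM; sign flipped so higher z means a lower ratio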). The note with it: C. elegans killed by P. aeruginosa, survival ratio.
Test [14] can be described thus: activators of macrophage pro-inflammatory response, cell-based, murine, luminescence (AID 652131; call rule not given here). The note with it: murine macrophage pro-inflammatory reporter, stronger effect = higher value.
In test [15] the target is Cellular tumor antigen p53 (Homo sapiens) (UniProt P04637). The test is described as follows: kinase inhibitors altering GFP-p53 stability in HPV16-positive cells, imaging, known kinase inhibitor set, EGFP/DsRed ratio (AID 1053116; call rule not given here;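 also: cells exposed to compounds for 24 h at 37 °C before reading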). The note with it: stronger effect = higher value; EGFP object count: measured here: GFP-p53 positive objects count.
A short description of test [16]: IRF3 reporter activation in THP-1 macrophages, cell-based, PMA-stimulated THP-1, luminescence (AID 1053176; call rule not given here). The note with it: PMA-differentiated THP-1, IRF3 reporter luminescence; stronger effect = higher value.
Test [17] is described as follows: survival rescue of mitochondrial mutant cells in low glucose, primary screen, MELAS cybrids, Rieske KO mouse fibroblasts, CellTiter-Glo (AID 1508586;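 active = mean z-score across replicates of 1.96 or higher in either the MELAS or the Rieske mutant cell line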;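 also: z relative to plate mean and SD of compound and empty wells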).
The mark [18] stands for this setting: MELAS cybrid survival, CellTiter-Glo 48 h, stronger effect = higher value.
Setting [19] is: Rieske KO mouse fibroblast survival, CellTiter-Glo 72 h.

The structures appear in SMILES notation. For some assays here: Measured potencies and affinities stand elsewhere. Activity calls are given as the source filed them.

Cellular tumor antigen p53 (Homo sapiens), sequence (P04637 whole entry, looked up): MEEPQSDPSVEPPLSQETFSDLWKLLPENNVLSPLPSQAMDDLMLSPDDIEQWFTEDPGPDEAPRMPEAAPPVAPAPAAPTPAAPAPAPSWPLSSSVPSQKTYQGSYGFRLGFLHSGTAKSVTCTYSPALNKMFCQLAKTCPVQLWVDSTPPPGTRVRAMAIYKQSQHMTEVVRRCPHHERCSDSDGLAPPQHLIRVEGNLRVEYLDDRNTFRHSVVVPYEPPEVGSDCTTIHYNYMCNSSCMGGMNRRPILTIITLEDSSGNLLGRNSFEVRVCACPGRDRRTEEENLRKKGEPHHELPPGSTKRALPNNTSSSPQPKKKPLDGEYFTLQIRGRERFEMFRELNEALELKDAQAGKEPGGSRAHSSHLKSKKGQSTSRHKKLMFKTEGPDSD
Calcium-dependent protein kinase 1 (Plasmodium falciparum (isolate 3D7)), sequence (P62344 whole entry, looked up): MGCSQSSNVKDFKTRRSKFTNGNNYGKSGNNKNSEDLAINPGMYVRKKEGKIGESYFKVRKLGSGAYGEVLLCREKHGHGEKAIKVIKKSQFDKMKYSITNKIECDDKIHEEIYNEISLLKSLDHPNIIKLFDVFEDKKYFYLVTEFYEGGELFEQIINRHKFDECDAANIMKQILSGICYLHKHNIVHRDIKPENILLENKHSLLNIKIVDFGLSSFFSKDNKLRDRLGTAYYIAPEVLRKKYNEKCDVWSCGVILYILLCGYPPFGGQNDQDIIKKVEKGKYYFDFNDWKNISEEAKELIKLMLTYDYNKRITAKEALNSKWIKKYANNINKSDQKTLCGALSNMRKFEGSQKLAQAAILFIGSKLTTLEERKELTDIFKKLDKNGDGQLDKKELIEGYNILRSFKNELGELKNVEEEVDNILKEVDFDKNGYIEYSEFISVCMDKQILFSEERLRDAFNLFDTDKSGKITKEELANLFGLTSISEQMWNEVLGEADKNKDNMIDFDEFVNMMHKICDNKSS
Plasmodium falciparum protein kinase 6 (PK6, PF3D7_1337100), sequence (Q8IDW1 1-305): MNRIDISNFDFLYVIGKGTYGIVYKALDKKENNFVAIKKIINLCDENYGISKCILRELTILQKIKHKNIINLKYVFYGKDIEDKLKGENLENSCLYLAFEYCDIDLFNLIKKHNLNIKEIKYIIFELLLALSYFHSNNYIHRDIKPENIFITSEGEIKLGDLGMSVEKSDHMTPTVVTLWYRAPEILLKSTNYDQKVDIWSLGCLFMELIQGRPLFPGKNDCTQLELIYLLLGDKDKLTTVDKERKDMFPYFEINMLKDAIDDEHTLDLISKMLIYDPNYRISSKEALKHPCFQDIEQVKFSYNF
Tyrosine-protein kinase ABL1 (Homo sapiens), sequence (P00519 whole entry, looked up): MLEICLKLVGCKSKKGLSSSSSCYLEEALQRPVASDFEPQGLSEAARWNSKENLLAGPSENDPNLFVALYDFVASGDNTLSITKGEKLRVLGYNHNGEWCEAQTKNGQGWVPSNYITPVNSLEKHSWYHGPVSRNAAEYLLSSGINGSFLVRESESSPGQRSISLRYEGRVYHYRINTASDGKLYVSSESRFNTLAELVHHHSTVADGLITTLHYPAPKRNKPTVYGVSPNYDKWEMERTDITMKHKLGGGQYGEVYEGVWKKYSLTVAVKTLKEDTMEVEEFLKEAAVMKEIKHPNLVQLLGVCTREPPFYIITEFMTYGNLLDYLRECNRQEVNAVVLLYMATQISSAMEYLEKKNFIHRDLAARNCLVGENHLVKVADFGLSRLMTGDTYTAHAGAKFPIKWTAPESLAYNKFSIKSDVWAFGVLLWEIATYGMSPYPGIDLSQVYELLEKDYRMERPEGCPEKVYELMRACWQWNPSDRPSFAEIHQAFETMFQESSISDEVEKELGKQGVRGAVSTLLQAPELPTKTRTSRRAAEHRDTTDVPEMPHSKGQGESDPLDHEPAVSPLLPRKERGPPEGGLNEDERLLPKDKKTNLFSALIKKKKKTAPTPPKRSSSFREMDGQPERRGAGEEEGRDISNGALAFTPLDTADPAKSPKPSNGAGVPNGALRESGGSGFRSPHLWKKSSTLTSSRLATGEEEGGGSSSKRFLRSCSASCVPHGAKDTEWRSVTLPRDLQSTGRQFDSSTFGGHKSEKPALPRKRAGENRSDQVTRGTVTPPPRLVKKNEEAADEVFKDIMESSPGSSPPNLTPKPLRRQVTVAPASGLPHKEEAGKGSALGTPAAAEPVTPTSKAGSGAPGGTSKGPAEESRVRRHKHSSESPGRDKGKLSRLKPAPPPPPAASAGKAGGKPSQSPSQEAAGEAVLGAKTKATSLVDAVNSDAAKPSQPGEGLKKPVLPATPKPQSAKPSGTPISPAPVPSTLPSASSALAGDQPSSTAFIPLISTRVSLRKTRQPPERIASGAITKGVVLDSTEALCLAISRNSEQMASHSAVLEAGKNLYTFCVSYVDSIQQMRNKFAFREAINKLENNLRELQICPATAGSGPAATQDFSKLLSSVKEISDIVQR

As usually defined, the inhibition is the change of the read-out against control, counted positive when it falls. With `CN(C)c1cc2c(Nc3ccc4c(cnn4Cc4ccccc4)c3)ncnc2cn1`, the period change in [1] is 0.33 h (inactive). The inhibition in test [2] is -1% (inactive). Further, the fluorescence ratio (interference) in test [3] was 1 (inactive). Besides, the compound was classed as inactive in [4].

Consider `Cn1cc(C2=C(c3cn(CCCSC(=N)N)c4ccccc34)C(=O)NC2=O)c2ccccc21`, for which the survival in [5] is 72.7 (inactive). In addition, the fold fluorescence in test [6] is 10.1 [at 109.3 µM] (inactive).

`CN(C)c1cc2c(Nc3ccc4nc(Cc5ccccc5)[nH]c4c3)ncnc2cn1`: the result in test [7] and in test [8] was inactive.

As to `Cc1ccc(O)cc1Nc1ccnc2cc(-c3ccccn3)ccc12`, the result in test [7] and in test [8] was inactive.

The viability is a read-out of living cells in per cent, often relative to untreated cells. Take `NC(=O)c1ccc(-c2nc(-c3ccc4c(c3)OCO4)c(-c3ccccn3)[nH]2)cc1`: in test [6], the fold fluorescence was 18.6 [at 130.1 µM] (inactive). Also, the viability was 134% (inactive) in test [9] (at 0.000305 µM, OCI-C5x cells, with rucaparib 10 µM, 100% = cells with rucaparib alone); 138% (inactive) in test [9] (at 0.000305 µM, OCI-C5x cells, without rucaparib); 116% (inactive) in test [9] (at 0.000305 µM, OCI-P5x cells, with rucaparib 20 µM, 100% = cells with rucaparib alone); 105% (inactive) in test [9] (at 0.000305 µM, OCI-P5x cells, without rucaparib); 135% (inactive) in [9] (at 0.00122 µM, OCI-C5x cells, with rucaparib 10 µM, 100% = cells with rucaparib alone); 143% (inactive) in [9] (at 0.00122 µM, OCI-C5x cells, without rucaparib). Besides, the viability in test [9] (at 0.00122 µM, OCI-P5x cells, with rucaparib 20 µM, 100% = cells with rucaparib alone) was 110% (inactive); in [9] (at 0.00122 µM, OCI-P5x cells, without rucaparib) it was 103% (inactive); in test [9] (at 0.00488 µM, OCI-C5x cells, with rucaparib 10 µM, 100% = cells with rucaparib alone) it was 139% (inactive); in [9] (at 0.00488 µM, OCI-C5x cells, without rucaparib), 135% (inactive); in [9] (at 0.00488 µM, OCI-P5x cells, with rucaparib 20 µM, 100% = cells with rucaparib alone) it was 108% (inactive); in test [9] (at 0.00488 µM, OCI-P5x cells, without rucaparib), 99.5% (active). For the same compound, the viability was 136% (inactive) in test [9] (at 0.0195 µM, OCI-C5x cells, with rucaparib 10 µM, 100% = cells with rucaparib alone); 143% (inactive) in [9] (at 0.0195 µM, OCI-C5x cells, without rucaparib); 112% (inactive) in [9] (at 0.0195 µM, OCI-P5x cells, with rucaparib 20 µM, 100% = cells with rucaparib alone); 101% (inactive) in test [9] (at 0.0195 µM, OCI-P5x cells, without rucaparib); 130% (inactive) in test [9] (at 0.0781 µM, OCI-C5x cells, with rucaparib 10 µM, 100% = cells with rucaparib alone); 147% (inactive) in test [9] (at 0.0781 µM, OCI-C5x cells, without rucaparib). In addition, the viability is 106% (inactive) in test [9] (at 0.0781 µM, OCI-P5x cells, with rucaparib 20 µM, 100% = cells with rucaparib alone); 94.4% (active) in test [9] (at 0.0781 µM, OCI-P5x cells, without rucaparib); 130% (inactive) in [9] (at 0.313 µM, OCI-C5x cells, with rucaparib 10 µM, 100% = cells with rucaparib alone); 146% (inactive) in [9] (at 0.313 µM, OCI-C5x cells, without rucaparib); 105% (inactive) in [9] (at 0.313 µM, OCI-P5x cells, with rucaparib 20 µM, 100% = cells with rucaparib alone); 102% (inactive) in test [9] (at 0.313 µM, OCI-P5x cells, without rucaparib). Also, the viability is 146% (inactive) in [9] (at 1.25 µM, OCI-C5x cells, with rucaparib 10 µM, 100% = cells with rucaparib alone); 153% (inactive) in [9] (at 1.25 µM, OCI-C5x cells, without rucaparib); 114% (inactive) in [9] (at 1.25 µM, OCI-P5x cells, with rucaparib 20 µM, 100% = cells with rucaparib alone); 92.1% (active) in [9] (at 1.25 µM, OCI-P5x cells, without rucaparib); 198% (inactive) in test [9] (at 5 µM, OCI-C5x cells, with rucaparib 10 µM, 100% = cells with rucaparib alone); 187% (inactive) in test [9] (at 5 µM, OCI-C5x cells, without rucaparib). The viability is 102% (inactive) in test [9] (at 5 µM, OCI-P5x cells, with rucaparib 20 µM, 100% = cells with rucaparib alone) and 93.9% (active) in test [9] (at 5 µM, OCI-P5x cells, without rucaparib). Further, the result in [10] was inactive.

In [11], `NC(=O)c1cccc(Nc2nccc(Nc3cccc(F)c3)n2)c1` came in with a liver cell % of control of 116%. For the same compound, the parasite % of control in test [11] was 398% (inactive). Moreover, the percent of negative control (+Dex) in test [12] is 208% (active). Moreover, the z-score is 8.4 in test [12]; 1.67 (inactive) in test [13]; 0.244 (inactive) in test [14]; -0.778 (inactive) in test [17] (setting [18]); -0.359 in [17] (setting [19]). In test [15], the EGFP object count came out at 2. Moreover, the EGFP/DsRed ratio in [15] is 0.0178 (inactive). Further, the fraction signal in test [16] was 0.002 (inactive).

In test [11], `NS(=O)(=O)c1ccc(NC2CC(c3ccc(O)c(F)c3)NN2)cc1` (configuration not stated) returned a liver cell % of control of 113%. In [11], the parasite % of control was 139% (inactive). Besides, the percent of negative control (+Dex) in [12] was 94.5% (inactive). Also, the z-score in test [12] was -0.075; in test [13], -1.04 (inactive); in test [14], -0.229 (inactive); in test [17] (setting [18]) it was -0.752 (inactive); in test [17] (setting [19]) it was -0.137. Also, the EGFP object count in [15] was found to be 2.5. In addition, the EGFP/DsRed ratio in [15] was 0.101 (inactive). The fraction signal in test [16] is 0.0025 (inactive).

With `O=C(O[C@H]1CN[C@H](C#Cc2cc3ncnc(Nc4ccc5c(ccn5Cc5cc(F)ccc5F)c4)c3s2)C1)N1CCOCC1`, in test [11], the liver cell % of control worked out at 93.4%. The parasite % of control in test [11] was 75.1% (inactive). The percent of negative control (+Dex) in test [12] is 62% (inactive). Also, the z-score is -2.06 in [12]; 0.505 (inactive) in test [13]; 2.01 (inactive) in test [14]; -0.816 (inactive) in [17] (setting [18]); -0.0743 in test [17] (setting [19]). Besides, the EGFP object count in [15] worked out at 3. Also, the EGFP/DsRed ratio in test [15] was 0.0606 (inactive). For the same compound, the fraction signal in [16] was -0.0085 (inactive).

The values above are taken from PubChem BioAssay.
